This is a sample that favours compounds with a hit; in the whole collection about 9.2% have one here.
NPC1 promoter act = NPC1 promoter activation. Potency, µM (series often up to 9.22 µM), for the others: at the top dose activation, usual class: activators. Huh7 NPC1 promoter luciferase reporter, 24 h. 320,000 tested, 2.4% active; also: % of control where 0% means no effect; nearly all actives have a fitted effect of over 60% in size
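Luminescence from an NPC1 promoter-driven luciferase reporter in stably transfected Huh7 cells was measured after 24 h compound treatment at 37 °C, followed by 10 min ambient incubation with luciferase detection reagent.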
ELG1 genotoxic = inducers of genotoxicity in HEK293T ELG1-luciferase cells. HEK293T ELG1-luciferase reporter, luminescence, 16 h. Potency, µM (titrated, usually from 46 µM), inactives show top-dose activity change, positive = activation, most hits filed as activators. 330,000 tested, 1.3% active; also: % of control where 0% means no effect; nearly all actives have a fitted effect of over 60% in size
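DMSO vehicle served as control against compound-treated ELG1-luciferase HEK293T cells; exposure lasted 16 hr at 37 °C and 5% CO2, followed by ONE-Glo luminescence detection after 30 min.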
SMN2 splice up = enhancers of SMN2 splice variant expression | HEK293 SMN2-luciferase splicing reporter, luminescence, 30-36 h | Potency, µM (titrated, usually from 46.1 µM), inactives show at the top dose activity change, positive = activation, hits mostly activators | 210,000 tested, 2.8% active | AID 1458; also: % of control where 0% means no effect; nearly all actives have a fitted effect of over 55% in size
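qHTS luciferase splicing reporter: luminescence rises when SMN2 exon 7 is included in transfected HEK293 cells. Compound exposure lasted 30-36 h at 37C, with 4.5 mM final sodium butyrate as control, followed by a ONE-Glo read.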
FLuc counter = counter-screen for miR-21 project: firefly luciferase inhibitors or activators; P08659; Potency, µM (titrated, usually from 57.5 µM), without a hit: at the top dose activity change, negative = inhibition, usual class: inhibitors; purified FLuc, Km substrates, luminescence inhibition; 360,000 tested, 6.9% active;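 also: plate controls were vehicle for no effect and reference inhibitor for full effect; nearly all actives have a fitted effect of over 55% in size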
Target sequence (P08659 whole entry, looked up): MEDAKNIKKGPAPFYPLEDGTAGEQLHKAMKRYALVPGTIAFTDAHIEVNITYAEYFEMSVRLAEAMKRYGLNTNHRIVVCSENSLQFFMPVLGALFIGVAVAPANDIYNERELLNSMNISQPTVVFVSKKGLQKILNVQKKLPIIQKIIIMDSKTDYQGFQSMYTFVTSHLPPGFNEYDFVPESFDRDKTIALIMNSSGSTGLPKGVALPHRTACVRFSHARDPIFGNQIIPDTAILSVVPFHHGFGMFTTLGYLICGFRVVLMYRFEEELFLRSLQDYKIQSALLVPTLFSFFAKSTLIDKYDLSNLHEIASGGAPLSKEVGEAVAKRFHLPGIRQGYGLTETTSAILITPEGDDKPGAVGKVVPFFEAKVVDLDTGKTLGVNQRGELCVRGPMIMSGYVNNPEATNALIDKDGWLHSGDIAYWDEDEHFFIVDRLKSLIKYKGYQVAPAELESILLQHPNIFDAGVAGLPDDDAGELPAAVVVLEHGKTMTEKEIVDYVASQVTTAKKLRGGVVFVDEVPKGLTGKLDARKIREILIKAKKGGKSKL
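Purified P. pyralis luciferase (10nM final) with 10uM D-luciferin and 10uM ATP (Km levels) in 50mM Tris acetate pH 7.5, 10mM Mg acetate, 0.01% Tween-20, 0.05% BSA; qHTS 6-point titration, ~60 µM downward; luminescence read.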
Rab9 prom act = activators of Rab9 promoter | Huh7 Rab9 promoter-luciferase reporter, luminescence, 24 h | 320,000 tested, 2.8% active | Potency, µM (series often up to 9.22 µM), inactives show at the top dose activation, negative = inhibition, most hits filed as activators; also: % of control where 0% means no effect; nearly all actives have a fitted effect of over 60% in size
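Measured in stably transfected Huh7 cells bearing a Rab9 promoter–luciferase construct: 24 h compound treatment at 37 °C, followed by luminescence detection.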
ELG1 repair inh = blocks ELG1-dependent DNA repair in HEK293T cells | HEK293T ELG1-luciferase reporter, luminescence, 16 h; DNA damage induced by 5-fluorouridine | Potency, µM (doses to about 46.1 µM), for inactives: at the highest dose activity change, negative = inhibition, most hits filed as inhibitors | 330,000 tested, 2.3% active | AID 504467; also: % is scaled to controls: 0 for no effect and ±100 for the full control effect; nearly all actives have a fitted effect of over 55% in size
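In this reporter screen, reduction of luminescence relative to DMSO vehicle indicated activity. Compounds and 5-fluorouridine were added together to 2,000 cells per well, incubated for 16 hr at 37 °C, then developed with ONE-Glo.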
Numbers without * were called inactive; [ ] = another dose, or the depositor's remark. Calls follow the shape of the dose curve; as a rule, active = well fitted curve in the direction sought with a large enough effect; inconclusive = small, poorly fitted or top-dose-only effect, or another doubt; inactive = no such curve, though single readings can be large; an effect the other way counts as inactive or inconclusive. Potency is read from the fitted curve at half-maximal effect.

`COc1ccc(-n2nc(C(=O)NCC(=O)N3CCC4(CC3)OCCO4)c3ccccc3c2=O)cc1Cl` gave NPC1 promoter act inconclusive, ELG1 genotoxic 11.5%, FLuc counter 1.2µM*, Rab9 prom act inconclusive and ELG1 repair inh inconclusive.
For CCOc1ccc(NC(=O)C(=S)NC2CCCCC2)cc1 the results were NPC1 promoter act inconclusive, ELG1 genotoxic inconclusive, SMN2 splice up inconclusive, FLuc counter 13.5µM*, Rab9 prom act inconclusive and ELG1 repair inh inconclusive.
CCCOC(=O)c1cc2c(cn1)[nH]c1ccccc12 was read as SMN2 splice up 28.2µM*.
For CCCCOC(=O)c1ccccc1N the results were SMN2 splice up -6.2%.
Cc1ccnc(SCc2nc3ccccc3s2)n1 was read as NPC1 promoter act inconclusive, ELG1 genotoxic 9.2µM*, SMN2 splice up 11.2µM*, FLuc counter 6.75µM*, Rab9 prom act 3.55µM* and ELG1 repair inh inconclusive.
For CCOc1ccc(/C=C/C(=O)C(C(N)=O)=C2SCCS2)cc1 the results were NPC1 promoter act inconclusive, ELG1 genotoxic 8.4%, SMN2 splice up -27.5%, FLuc counter 1.69µM*, Rab9 prom act inconclusive and ELG1 repair inh inconclusive.
For O=C(CN1CCN(Cc2ccc(Cl)cc2)C1=O)N1CCC2(CC1)OCCO2 the results were NPC1 promoter act -2.0%, ELG1 genotoxic -0.8%, SMN2 splice up -7.1%, FLuc counter 13.2%, Rab9 prom act -3.2% and ELG1 repair inh -8.1%.
Screening O=C(c1ccc(CNS(=O)(=O)c2ccccc2)cc1)N1CCC2(CC1)OCCO2 returned NPC1 promoter act inconclusive, ELG1 genotoxic inconclusive, SMN2 splice up -38.2%, FLuc counter inconclusive, Rab9 prom act 3.55µM* and ELG1 repair inh inconclusive.
Screening CC12CC[C@H]3[C@@H](CCC4(O)C[C@H](O)CCC34/C=N/NC(=O)c3ccccc3F)C1(O)CCC2C1=CC(=O)OC1 (some centres not stated) returned NPC1 promoter act 3.0%, ELG1 genotoxic -2.6%, FLuc counter -15.8%, Rab9 prom act -2.6% and ELG1 repair inh inconclusive.
For O=C(OCc1ccc(Cl)c(Cl)c1)c1ccccn1 the results were NPC1 promoter act -2.3%, ELG1 genotoxic 1.4%, SMN2 splice up -6.0%, FLuc counter 15.1µM*, Rab9 prom act -1.8% and ELG1 repair inh -4.7%.
Screening C(=NCCN1CCOCC1)=NC1CCCCC1 returned SMN2 splice up 6.8%[9.22 µM].
Screening [O-][Br+2]([O-])O returned SMN2 splice up -3.7%.
COc1ccc(-n2c(/C=C/c3ccc(O)c(OC)c3)nc3ccccc3c2=O)cc1 was read as NPC1 promoter act -6.7%, ELG1 genotoxic -1.0%, FLuc counter inconclusive, Rab9 prom act 3.1% and ELG1 repair inh inconclusive.
`O=C(CSc1ccccc1)N1CCC2(CC1)OCCO2` gave NPC1 promoter act inconclusive, ELG1 genotoxic 10.3µM*, SMN2 splice up 12.6µM*, FLuc counter inconclusive, Rab9 prom act inconclusive and ELG1 repair inh inconclusive.
For Cc1cc(C)n(-c2ccc(NN=C(C#N)C#N)cc2)n1 the results were NPC1 promoter act -1.0%, ELG1 genotoxic -4.5%, FLuc counter 15.1µM*, Rab9 prom act -1.5% and ELG1 repair inh 0.0%.
Screening CC12CC[C@H]3[C@@H](CCC4(O)C[C@H](O)CCC34/C=N/NC(=O)c3ccccc3O)C1(O)CCC2C1=CC(=O)OC1 (some centres not stated) returned NPC1 promoter act 7.1%, ELG1 genotoxic -13.1%, FLuc counter 26.9µM*, Rab9 prom act -7.7% and ELG1 repair inh inconclusive.
COc1ccc(CCNC(=O)c2ccc3c(c2)N=C(C)c2cc(C)ccc2S3)cc1OC was read as SMN2 splice up -31.3% and FLuc counter -10.4%.

Compound activity deposited in PubChem by National Center for Advancing Translational Sciences (NCATS).
